This is a sample that favours compounds with a hit; in the whole collection about 1.2% have one here.
eIF4E-4G inh = blocks eIF4E binding to eIF4G | 0.37% of 220,000 active | TR-FRET eIF4E-eIF4GI(517-606) binding, 2 h | inhibition, % at 21.7 µM;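 active = inhibition above about 30%, limit read from the data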;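 also: 0% = full FRET control wells and 100% = background wells lacking eIF4GI fragment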
L929 necroptosis = blocks zVAD induced death of L929 cells. 0.38% of 220,000 active. L929 zVAD necroptosis rescue, ATP luminescence, 24 h; with zVAD 60 µM. AID 1377. viability rescue, % at 10 µM;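 active = activation, scaled between plate controls, above about 75%, limit read from the data; inactive = activation under that limit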;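 also: 0% = zVAD with DMSO and 100% = DMSO alone without zVAD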
EBV gp42 block = blocks Epstein-Barr virus glycoprotein 42 binding | Q1HVG2 | Fluorescence polarization binding assay, mP read-out | inhibition, % (tested at 21.74 µM) | 0.42% of 220,000 active; in the data active = inhibition above about 50%
Target sequence (Q1HVG2 whole entry, looked up): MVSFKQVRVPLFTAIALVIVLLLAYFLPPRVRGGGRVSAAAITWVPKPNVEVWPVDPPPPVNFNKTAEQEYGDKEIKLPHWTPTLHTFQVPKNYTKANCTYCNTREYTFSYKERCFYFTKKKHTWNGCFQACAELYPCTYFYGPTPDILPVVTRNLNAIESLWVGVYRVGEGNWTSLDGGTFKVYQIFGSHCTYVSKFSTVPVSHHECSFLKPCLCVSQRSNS
TNF necrop inh = inhibitors of TNF-alpha induced necroptosis in Jurkat FADD-/- cells; Jurkat FADD-/- TNF necroptosis rescue, ATP luminescence, 24 h; 0 = TNF only, 100 = no-TNF cells; activation (protection from cell death), % at 10 µM; 0.068% of 220,000 active;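 active = activation, meaning protection from cell death, of at least 50% relative to plate controls; inactive = activation below 50%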;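 also: necroptosis triggered by 40 ng/mL TNF-alpha added together with compound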
zVAD necrop conf = confirmed blocker of zVAD induced death in L929 cells. shares compounds with L929 necroptosis. L929 zVAD-induced necroptosis rescue, ATP luminescence, 24 h. activation (protection from necroptosis), % at 10 µM. 16% of 760 active;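 active = mean protection from necroptosis of at least 50% over duplicate tests; inactive = mean protection below 50%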;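 also: 0% = cells with zVAD alone and 100% = vehicle cells without zVAD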
Numbers without * were called inactive; · = no result given.

SMILES	eIF4E-4G inh	L929 necroptosis	EBV gp42 block	TNF necrop inh	zVAD necrop conf
COc1ccc(S(=O)(=O)NCCC(=O)NC2CCCCCCC2)cc1	0	81*	-20	0	21
CCOC(=O)c1c(N)nn(C(=O)c2ccccc2F)c1-c1ccc(OC)cc1	2	78*	-9	0	0
Fc1ccc(NC(=S)N2CCCC(c3ccccc3)=N2)cc1	-3	0	-10	1	·
O=[N+]([O-])c1ccc(Nc2ccc3ccccc3c2)nc1	3	2	-10	21	·
CCN1CCN(Cc2ccc(NC(=O)c3ccc(C)c(NC(=O)c4csc(-c5ccncc5)n4)c3)cc2C(F)(F)F)CC1	4	84*	-16	-4	81*
CC(=O)c1cnc(Nc2ccc(C)cc2)s1	-2	84*	-10	14	3
Cc1ccn2c(-c3n[nH]c(=S)n3C)c(C)nc2c1	22	0	-10	1	·
O=C(Nc1cccc(Cl)c1)N1N=CCC1c1ccccc1 (stereo unspecified)	-3	89*	-4	92*	85*
CC(C)CC(=O)Nc1nc2ccc(S(C)(=O)=O)cc2s1	-3	81*	-18	-5	10
O=C(Nc1cccc(S(=O)(=O)NC2=NCCCCC2)c1)c1cc(-c2ccncc2)nc2ccccc12	-1	12	10	-7	·
O=C(CNc1ccc2ccccc2c1)N/N=C/c1cc2ccccc2nc1Cl	-1	2	0	-1	·
O=C(CSc1nnc(COc2ccccc2Cl)o1)NC(=O)NC1CCCC1	10	87*	-13	-5	35
COc1cc(/C=N/Nc2ccc(C(F)(F)F)cn2)cc(OC)c1O	3	81*	-9	36	75*
COc1cc(/C=N/NC(=O)c2sc(N)c(C#N)c2C)cc(Br)c1O	2	99*	-11	5	39
COc1ccc(-n2cnc3cc([N+](=O)[O-])ccc32)cc1	9	79*	-10	2	1
Cn1nc(C(C)(C)C)cc1NC(=O)Nc1ccc(Cl)cc1	0	82*	0	6	55*
O=C(CCc1ccc(Oc2cc([N+](=O)[O-])cc([N+](=O)[O-])c2)cc1)N1CCCCC1	0	0	-7	-4	·
COc1cc(NC(=O)Cn2nnc(-c3ccncc3)n2)cc(OC)c1	-11	77*	-3	-4	30
O=C(O)C1=C[C@@H](C2CCCCC2)C[C@@H](OCCCCO)O1	2	0	-8	0	·
O=C(Nc1ccccc1)n1ccc(-c2ccc(-n3ccnc3)cc2)n1	-2	76*	-3	15	47
CCC(=O)Nc1nc2ccc(S(C)(=O)=O)cc2s1	5	63	-7	-6	·
CCN1CCN(Cc2ccc(NC(=O)c3cc(NC(=O)N4CCNC4=O)cc(OC)c3)cc2C(F)(F)F)CC1	-6	78*	-14	-8	64*
CCN(CC)c1nc2ccccc2nc1C(C#N)C(=O)NCCCOC (stereo unspecified)	6	-1	4	-7	·
CCOc1ccc(NC(=O)Nc2ccc(Br)cn2)cc1	0	75*	-12	4	2
CC(=O)Nc1sc(C)c(C)c1C(=O)OC(C)C	0	1	-17	0	·
SMILES	eIF4E-4G inh	L929 necroptosis	EBV gp42 block	TNF necrop inh	zVAD necrop conf
CC(NCc1ccc(S(N)(=O)=O)cc1)C(=O)N1c2ccccc2CC1C (stereo unspecified)	-9	0	-9	0	·
Cc1cc(NC(=O)COC(=O)[C@@H](NS(=O)(=O)c2ccc(Br)cc2)C(C)C)no1	-9	-1	-15	-1	·
Nc1ccc(-n2cnc3cc([N+](=O)[O-])ccc32)cc1	-3	78*	2	0	42
C=CCNC(=S)/N=c1/ccccn1CCC	-4	0	-9	4	·
CCc1nn2c(NCCOC)cc(C)nc2c1-c1ccc(F)cc1	-2	2	-14	3	·
CCc1ccc(C(=O)NNC(=S)Nc2ccc(S(N)(=O)=O)cc2)s1	2	2	3	0	·
Cc1ccc2oc(=O)n(CC(=O)OCCC(C)C)c2c1	-2	0	-11	-8	·
COC(=O)c1[nH]c2ccccc2c1NC(=O)C(C)N1CC(C)OC(C)C1 (stereo unspecified)	-2	0	-15	-1	·
O=C(/C=C/c1ccc(Cl)cc1)Nc1nccs1	6	77*	0	30	19
CSC1=C(C#N)C(=O)NC(c2ccc(Cl)cc2)S1 (stereo unspecified)	-2	-1	-6	-15	·
CCCCNC(=O)C(c1ccc(OCC(=O)OC)c(C(=O)OC)c1)N(CCc1c[nH]c2ccccc12)C(=O)CCCCCN1C(=O)NC(c2ccc(-c3ccccc3)cc2)C(C(=O)OCc2ccccc2)=C1C (stereo unspecified)	-3	0	-6	1	·
CCOC(=O)c1c(N)nn(C(=O)C(C)(C)C)c1-c1ccccc1	2	0	-4	-1	·
CCOc1ccc(NC(=O)Nc2ccc3nccnc3c2)cc1	1	92*	1	-4	1
COc1ccc(/C=C/C(=O)c2ccc[nH]2)c(OC)c1OC	4	52	-17	14	·
Cc1cc[n+](-c2[nH]c(=O)sc2/C=N/N=C(\[O-])c2ccccc2)cc1	6	-1	24	-3	·
COc1cc(CNC(C)(C)CO)ccc1OCC(=O)Nc1ccc(Br)cc1	6	84*	13	2	29
CC1CCc2c(sc3ncn(N)c(=N)c23)C1 (stereo unspecified)	1	0	-28	2	·
CN1CN(C)C(c2ccncc2)=C1c1ccncc1	-1	0	-6	1	·
O=C(Cn1nnc(-c2ccncc2)n1)Nc1ccc2c(c1)CCC2	5	81*	-9	1	39
O=C(c1ccc(F)cc1)C1CCN(S(=O)(=O)c2ccccc2)CC1	-1	1	-8	1	·
C(=N\Nc1nc2ccccc2[nH]1)/c1c[nH]c2ccccc12	-5	80*	8	34	35
COc1ccc(OCCC(=O)NCC23CC4CC(CC(C4)C2)C3)cc1	-4	94*	-8	1	4
COc1ccccc1NC(=O)Nc1ccc(Cc2ccncc2)cc1	0	78*	-2	4	38
O=C(N=C1SCC(=O)N1c1ccccc1Cl)c1ccccc1	1	4	5	1	·
O=C(O)COCC(=O)Nc1ccc(-n2cnnn2)cc1	-2	1	-13	0	·
SMILES	eIF4E-4G inh	L929 necroptosis	EBV gp42 block	TNF necrop inh	zVAD necrop conf
CCN(CC)CCOc1c(Br)ccc2c1sc1nc3n(c(=O)c12)CCC3	6	81*	-9	-6	21
S=C(NCc1ccco1)N1CCN(c2ccccc2Cl)CC1	-1	2	6	-1	·
Oc1ccc(/C=N/Nc2ccc(C(F)(F)F)cn2)cc1	-1	83*	7	38	63*
CN=C1S/C(=C/c2cn(CC(=O)OC)c3ccccc23)C(=O)N1C	-4	67	-19	-2	·
CCCC(=O)Nc1nc2ccc(S(N)(=O)=O)cc2s1	0	80*	-8	0	1
CC(=O)c1ccc(OCC(=O)Nc2ccc3c(c2)CCC3)cc1	-3	75*	-20	-2	0
CN=C1S/C(=C\c2cc(C)n(-c3ccccc3F)c2C)C(=O)N1C	1	78*	-16	-13	6
